# Inconclusive results are not listed. The source made the active and inactive calls. Rule for the calls: active = hit-call score of the fitted dose curve at least 0.9, where 1 is the maximum; inconclusive = response in the unintended direction; inactive = score below 0.9.
# Molecular target: human Adrenergic, Alpha 2A Receptor (Adra2A), ADRA2A (gene 150) (UniProt P08913)
# Test: NVS_GPCR_hAdra2A: NovaScreen (NVS) G Protein-Coupled Receptor Assay for human Adrenergic, Alpha 2A Receptor (Adra2A) (AID 2283257)
# Protocol: NVS_GPCR_hAdra2A is a biochemical, single-readout assay that uses extracted gene-proteins from HT29 in a cell-free assay. Measurements were taken 1 hour after chemical dosing in a 48-well plate.NVS_GPCR_hAdra2A is one of one assay component(s) measured or calculated from the NVS_GPCR_hAdra2A assay. It is designed to make measurements of radioligand binding, a form of binding reporter, as detected with scintillation counting signals by Filter-based radiodetection technology.Data from the assay component NVS_GPCR_hAdra2A was analyzed into 1 assay endpoint. This assay endpoint, NVS_GPCR_hAdra2A, was analyzed in the positive analysis fitting direction relative to DMSO as the negative control and baseline of activity. Using a type of binding reporter, loss-of-signal activity can be used to understand changes in the binding as they relate to the gene ADRA2A. Furthermore, this assay endpoint can be referred to as a primary readout, because the performed assay has only produced 1 assay endpoint. To generalize the intended target to other relatable targets, this assay endpoint is annotated to the gpcr intended target family, where the subfamily is rhodopsin-like receptor.
# Binding assays used specific radioligands (tritiated, iodinated) with non-radioactive competitive displacement ligands in agonist or antagonist protocols (as indicated) and various reference compounds and inhibitors to titrate specific binding to receptors and transporters. Most enzyme assays (CYPs, kinases, phosphatases, proteases, HDACs) used recombinant protein and specific substrates (fluorescence mostly, some colorimetric and radioactive) and inhibitors, followed by a biochemical separation of substrate and product. All assays for the biochemical HTS were initially run in duplicate at a single concentration (10 uM for CYP450 assays and 25 uM for all others). […] Each assay was run with positive and negative controls, and concurrent controls on every plate. The follow-up (secondary) screen tested active chemical-pairs in concentration series, as well as a few additional assays not tested in the primary screen, some selected negative inactives, and several cases re-run in the concentration series for confirmatory purposes.
# Sequence of human Adrenergic, Alpha 2A Receptor (Adra2A), ADRA2A (gene 150) (P08913 whole entry, looked up): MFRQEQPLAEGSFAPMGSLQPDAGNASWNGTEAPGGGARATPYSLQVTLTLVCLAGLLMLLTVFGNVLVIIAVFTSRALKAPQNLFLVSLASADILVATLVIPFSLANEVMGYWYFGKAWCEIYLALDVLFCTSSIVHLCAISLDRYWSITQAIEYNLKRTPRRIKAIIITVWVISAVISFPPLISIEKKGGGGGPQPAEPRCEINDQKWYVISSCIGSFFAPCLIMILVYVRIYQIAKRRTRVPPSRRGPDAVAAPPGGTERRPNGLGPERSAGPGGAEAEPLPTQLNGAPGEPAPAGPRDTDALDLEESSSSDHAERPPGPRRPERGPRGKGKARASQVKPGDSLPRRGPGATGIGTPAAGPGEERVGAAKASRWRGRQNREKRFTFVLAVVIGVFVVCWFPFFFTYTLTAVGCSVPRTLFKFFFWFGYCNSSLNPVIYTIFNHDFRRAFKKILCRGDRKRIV
SMILES,AC50,outcome
CN(C)C(=O)C1(N2CCCCC2)CCN(CC[C@@]2(c3ccc(Cl)c(Cl)c3)CN(C(=O)c3ccccc3)CCO2)CC1,35.6 µM (active),
COc1ccc2cc(S(=O)(=O)N[C@H](CC(=O)N[C@H](Cc3ccc(CN4[C@H](C)CCC[C@@H]4C)cc3)C(=O)N(C)C(C)C)c3ccc4c(c3)OCO4)ccc2c1,18.8 µM (active),
NCc1cccc(C2CCN(C(=O)c3ccc(C#Cc4ccccc4F)o3)CC2)c1,25 µM (active),
Clc1cc(Cl)c2c(c1)N=C1CCCCCN1C2,2.99 µM (active),
COc1cc(C(=O)NC2CCN(C)CC2)ccc1Nc1ncc2c(n1)N(C1CCCC1)CC(F)(F)C(=O)N2C,14 µM (active),
CN(C)c1ccc(C(=C2C=CC(=[N+](C)C)C=C2)c2ccc(N(C)C)cc2)cc1,2.59 µM (active),
CCN(Cc1cccnc1)C(=O)c1cccc(Cl)c1[C@]1(C)C(=O)N(Cc2ccc(OC)cc2OC)c2ccc(Cl)cc21,,inactive
O=C1c2ccccc2C(=O)N1CCc1noc(-c2ccc(CN3CCCCCC3)s2)n1,0.861 µM (active),
Cc1occc1C(=O)Nc1ccc(C(=O)N2CCC(F)(F)/C(=C\C(=O)N3CCC(N4CCCCC4)CC3)c3ccccc32)cc1,3.18 µM (active),
CCOC(=O)O[C@H](C)OC(=O)c1ccc2c(c1)cc(C(=O)NC1CCN(C(C)C)CC1)n2Cc1cc(-c2ccc(Cl)s2)on1,6.3 µM (active),
